# In article PMC8384837, “Expanding the binding specificity for RNA recognition by a PUF domain”:
# Target: PUM1 PUF domain R3-CRT (Homo sapiens, UniProt Q14671 828-1176, Q939T)
# Assay: yeast three-hybrid, YBZ-1, SC-Leu-His + 0.5 mM 3-AT, 4 days
# Settings: tags: N-Gal4 AD-HA kept; label: inside an RPR1-promoter hybrid RNA with tandem MS2 sites; ssRNA
# How it was run: (§1)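 The interaction score is the logarithmic change in variant frequency from input to selection. It uses log2, with a pseudocount of 1 for absent variants, and frequencies came from PCR-amplified, Illumina-sequenced repeat regions. The libraries were Pumilio-1 PUF domains randomized at the three base-contacting residues per repeat, co-expressed with matching RNA elements in strain YBZ-1 (LexA–MS2 coat fusion, HIS3 reporter). Plating lasted four days on SC-Leu (input) or SC-Leu-His + 0.5 mM 3-AT (selection).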
# Sequence of PUM1 PUF domain R3-CRT (Q14671 828-1176 Q939T): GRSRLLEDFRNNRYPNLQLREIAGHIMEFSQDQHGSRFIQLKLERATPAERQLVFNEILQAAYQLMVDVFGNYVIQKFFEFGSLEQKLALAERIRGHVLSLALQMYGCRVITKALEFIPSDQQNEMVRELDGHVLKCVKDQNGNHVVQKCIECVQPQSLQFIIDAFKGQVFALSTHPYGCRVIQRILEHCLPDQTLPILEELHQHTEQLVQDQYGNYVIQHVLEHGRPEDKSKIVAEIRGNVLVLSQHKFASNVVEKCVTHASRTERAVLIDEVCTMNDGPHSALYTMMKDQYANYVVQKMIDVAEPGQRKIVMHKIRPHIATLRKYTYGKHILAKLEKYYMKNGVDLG
row,Sequence,binding signal
1,GGCUAGAACUAGUGGAUCCCCCGGCGCCCGGCGGCUCGAGCCCGGGUAAGUGUAAGUAGUCUGCAUGCCGCCGGGCGCCAUGCCUGCAGGUCGACUCUAGAAAACAUG,1.54 log2 enrichment (interaction score)
2,GGCUAGAACUAGUGGAUCCCCCGGCGCCCGGCGGCUCGAGCCCGGGUAAGUGUAAUUAGUCUGCAUGCCGCCGGGCGCCAUGCCUGCAGGUCGACUCUAGAAAACAUG,1.12 log2 enrichment (interaction score)
3,GGCUAGAACUAGUGGAUCCCCCGGCGCCCGGCGGCUCGAGCCCGGGUAAGUGUAAAUAGUCUGCAUGCCGCCGGGCGCCAUGCCUGCAGGUCGACUCUAGAAAACAUG,3.85 log2 enrichment (interaction score)

# Target: PUM1 PUF domain R3-GRD (Homo sapiens, UniProt Q14671 828-1176, C935G;Q939D)
# Sequence (Q14671 828-1176 C935G/Q939D): as the sequence (Q14671 828-1176 Q939T) above, with C108G, T112D counted along it
# Assay: as above
# Settings: tags: N-Gal4 AD-HA kept; label: inside an RPR1-promoter hybrid RNA with tandem MS2 sites; ssRNA
# How it was run: as §1
row,Sequence,binding signal
1,GGCUAGAACUAGUGGAUCCCCCGGCGCCCGGCGGCUCGAGCCCGGGUAAGUGUAAGUAGUCUGCAUGCCGCCGGGCGCCAUGCCUGCAGGUCGACUCUAGAAAACAUG,6.36 log2 enrichment (interaction score)
2,GGCUAGAACUAGUGGAUCCCCCGGCGCCCGGCGGCUCGAGCCCGGGUAAGUGUAAUUAGUCUGCAUGCCGCCGGGCGCCAUGCCUGCAGGUCGACUCUAGAAAACAUG,2.16 log2 enrichment (interaction score)
3,GGCUAGAACUAGUGGAUCCCCCGGCGCCCGGCGGCUCGAGCCCGGGUAAGUGUAAAUAGUCUGCAUGCCGCCGGGCGCCAUGCCUGCAGGUCGACUCUAGAAAACAUG,4.82 log2 enrichment (interaction score)
